Test results reported in PubChem BioAssay AID1671190 (National Center for Advancing Translational Sciences (NCATS), 2021).
Out of some 580,000 compounds screened, about 6,100 (1.1%) were called active. Inconclusive results (about 15%) are left out. The call rests on the fitted dose curve; in most records, active means well fitted inhibition curve with a large enough effect; inconclusive means small, poorly fitted or top-dose-only effect, or another doubt; inactive means no such curve, though single readings can be large or run the other way. The entries come from a sample that favours actives as a whole.

Molecular target: Polyunsaturated fatty acid lipoxygenase ALOX12 (Homo sapiens) (UniProt P18054)
Sequence (P18054 whole entry, looked up): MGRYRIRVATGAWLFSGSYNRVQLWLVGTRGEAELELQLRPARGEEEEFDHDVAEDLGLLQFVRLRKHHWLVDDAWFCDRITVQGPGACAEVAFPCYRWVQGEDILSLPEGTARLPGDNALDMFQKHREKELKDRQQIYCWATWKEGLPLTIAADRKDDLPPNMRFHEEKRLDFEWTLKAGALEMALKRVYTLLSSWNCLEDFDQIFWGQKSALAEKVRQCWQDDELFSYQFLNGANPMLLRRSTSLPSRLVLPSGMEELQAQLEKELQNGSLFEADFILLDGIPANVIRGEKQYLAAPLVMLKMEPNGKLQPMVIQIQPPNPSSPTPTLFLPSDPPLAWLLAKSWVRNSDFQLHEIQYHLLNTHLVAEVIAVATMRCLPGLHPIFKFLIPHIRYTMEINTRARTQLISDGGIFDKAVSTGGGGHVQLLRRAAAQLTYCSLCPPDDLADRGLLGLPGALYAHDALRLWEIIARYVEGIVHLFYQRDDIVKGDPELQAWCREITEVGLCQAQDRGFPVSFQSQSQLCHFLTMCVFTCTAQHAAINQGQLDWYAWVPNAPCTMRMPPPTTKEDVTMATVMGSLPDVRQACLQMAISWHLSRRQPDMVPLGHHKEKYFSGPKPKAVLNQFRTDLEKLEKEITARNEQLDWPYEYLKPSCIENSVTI
Assay: Primary qHTS assay for inhibitors of human arachidonate 12S-lipoxygenase (ALOX12): Round 2
Details: purified 12hLO, xylenol orange hydroperoxide absorbance; series mostly up to 108 µM; activity change, negative = inhibition: at the top concentration
From the text: Assay Provider: Theodore R. Holman Ph.D. University of California, Santa Cruz, California Human lipoxygenase 12hLO is a member of the closely related lipoxygenase family of enzymes which catalyze the site-specific oxidation of arachidonic acid to various hormone precursor molecules and as such is a candidate for drug development in a variety of disease areas, such as cancer and inflammation. Inhibition of 12hLO activity was screened by utilizing arachidonic acid as a substrate. The extent of hydroperoxide product formation was measured by a secondary chromogenic reaction in which xylenol orange (XO, Sigma-Aldrich, cat. number 39,818-7) reacts with the ferric ions produced from the reaction between the hydroperoxide and ferrous ions. The Fe (III)-XO complex is characterized with red-shifted absorbance at 560 nm. A purified preparation of human 12hLO was supplied by Dr. Holman laboratory, University of California, Santa Cruz.
PROTOCOL TABLE SEQUENCE No. (e.g., 1, 2, 3, etc.); […] (e.g., Cells, Incubation, Reagent, etc.); VALUE; DESCRIPTION 1; Enzyme; 3 uL; 150 nM 12hLO enzyme solution dispensed in 1536-well Greiner black, clear bottom plates. 2; Compound; 23 nL; compounds and controls were added. 3; Incubate; 15 min; room temperature. 4; Substrate; 1 uL; 40 uM arachidonic acid (final concentration). 5; Incubate; 30 min; room temperature. 6; Reagent; 4 uL; Fe-XO solution was added to each well. 7; Incubation; 30 min; room temperature 8; Detector; absorbance; Read 1 at 405 nm absorbance using ViewLux (Perkin-Elmer) CCD imager. 9; Detector; absorbance; Read 2 at 573 nm absorbance using ViewLux (Perkin-Elmer) CCD imager. NOTES (numbers refer to sequence above) 1; 150 nM 12hLO (final concentration) in buffer solution (25 mM Hepes, 0.01% Triton X-100, pH 7.0) was dispensed in columns 1, 2, 5-48. Column 1 is neutral (100% activity). Buffer only was dispensed in columns 3 and 4 as no enzyme negative controls. The plates were covered with metal lids with gas-exchange holes. 2; Compounds were pin transferred via a Kalypsys Pin Tool (Wako USA) in column 5-48. Control compound was transferred in column 2, titration of nordihydroguaiaretic acid (NDGA, Sigma-Aldrich, N5023) with top concentration of 20 mM in DMSO then 1:3 dilution in duplicate. Dilution factor of 23 nL into 4 uL final assay volume. 3; Covered assay plates were incubated for 15 min at room temperature. 4; Substrate was added to start the reaction; 40 uM arachidonic acid (Sigma-Aldrich, St. Louis, MO) was dispensed throughout the plate. 6; Chromogenic detection reagent solution (divalent iron/xylenol orange, Fe-XO) was added to each well: 200 uM xylenol orange, 300 uM ferrous ammonium sulfate prepared freshly in 50 mM sulfuric acid. 8, 9; Two absorbance readouts were obtained at 405 nm and at 573 nm using a ViewLux high-throughput CCD plate imager (Perkin-Elmer). The 573 to 405 (Read 2 / Read 1) absorbance ratio was used to compute reaction progress.
On the % scale 0 is the no-effect control and ±100 the full control effect; potency means the concentration at half of the fitted maximal effect.

SMILES	Potency	activity change, negative = inhibition
OC(CNC1CCCCC1)c1ccccc1 (stereo not drawn)	–	2.31% (inactive)
O=C(NCc1ccccc1)[C@H]1CN2CCC1C[C@@H]2Cn1cc(-c2ccc(F)cc2)nn1 (stereo partly drawn)	–	11.8% [at 176 µM] (inactive)
COC(=O)[C@@H]1[C@@H](CO)[C@@H]2Cn3c(ccc(Br)c3=O)[C@H]1N2C(=O)c1cnccn1	–	43.2% (inactive)
C[S+](=O)([O-])N1CCC2(CC1)CC(c1cccnc1)=NO2	–	5.92% [at 6.33 µM] (inactive)
CC1CNCCN1c1ccc(Cl)cc1 (stereo not drawn)	–	-26.4% (inactive)
c1ccc2sc(SNC3CCCCC3)nc2c1	28.2 µM (active)	–
C=CCN(CC=C)C(=O)Nc1ccc(OCC)cc1	–	4.53% (inactive)
COc1ccc(/C=C\[N+](=O)[O-])c(OC)c1	–	-7.77% (inactive)
CCC(=O)c1ccc(OCC(=O)N2CCN(CC(=O)Nc3ccc(C)cc3)CC2)cc1	–	-6.96% (inactive)
COc1ccc(N2C(=O)/C(=C/c3ccco3)C(=O)NC2=S)cc1	8.91 µM (active)	–
O=C1CC2CCN(Cc3cccnc3)CC2CCN1 (stereo not drawn)	–	6.21% [at 12.5 µM] (inactive)
Cc1cc(N2CCNC[C@@H]2C)ccc1N1CC[C@H](O)C1	44.7 µM (active)	–
COc1cc2c(cc1Oc1cccc(N(C)C)c1)NC(=O)C21CCN(CCC(C)C)CC1	–	-19.5% [at 176 µM] (inactive)
Cc1nn(Cc2ccccc2Cl)c(Cl)c1C(=O)OC(C(=O)NC(N)=O)C(C)C (stereo not drawn)	–	-14.7% (inactive)
CC(CNc1ccc([N+](=O)[O-])c2cnccc12)c1ccccc1 (stereo not drawn)	–	-17.5% (inactive)
CN(Cc1ccccc1)C[C@H]1CN2CC[C@H]1C[C@@H]2CNC(=O)Nc1ccsc1	–	-16.7% [at 176 µM] (inactive)
c1ccc2sc(N3CCNCC3)nc2c1	–	-11.3% (inactive)
CCOC(=O)c1c(C)n(Cc2ccccc2Cl)c2ccc(O)cc12	20 µM (active)	–
COc1ccc(-c2cc3c(cc2OC)C2(CCN(C(C)=O)CC2)C(=O)N3)cc1OC	–	-20.9% [at 176 µM] (inactive)
Cc1cc(C)c2[nH]c(C(=O)N3CCC(C#N)(c4ccccc4)CC3)c(C)c2c1	–	3.76% (inactive)
O=C(Nc1ccccc1)[C@H]1CN2CCC1C[C@@H]2Cn1cc(CO)nn1 (stereo partly drawn)	–	18% [at 176 µM] (inactive)
Cc1noc(C(C)N2CCN(C(=O)Cc3ccccc3)CC2)n1 (stereo not drawn)	–	0.871% (inactive)
C=CCN1C(=O)NC(=O)/C(=C/c2ccc(OCC(=O)Nc3ccc(C)cc3)cc2)C1=O	39.8 µM (active)	–
COc1nc2c(cc1CNC(=O)C1C(C)(C)C1(C)C)C(=O)N(C1CCCC1)C2	–	3.42% (inactive)
Cc1noc(C)c1CC(=O)N1[C@H]2CC[C@@H]1c1cnc(-c3ccccc3)nc1C2	–	21.1% (inactive)
COc1ccccc1-c1ccc(N2CC3CC(C2)c2cccc(=O)n2C3)nn1 (stereo not drawn)	–	35.4% (inactive)
COC(=O)c1ccc(NC(=O)N2[C@H]3CC[C@@H]2c2cnc(-c4ccc(F)cc4)nc2C3)cc1	–	-11.1% (inactive)
Cc1nc(C)c(C(=O)N2[C@H]3CC[C@@H]2c2cnc(-c4ccccc4)nc2C3)s1	–	46.2% (inactive)
